PubChem BioAssay
Values without a mark were called inactive. For some assays here: Results with a measured potency or affinity are listed apart. Active and inactive are the calls of the source. Unless noted, the rule behind the calls is not given here.

Tests used:
[1] = antimalarial activity against Dd2 strain (AID 2302;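 active = growth inhibition above 50% at the single 2 µM test dose, taken to imply half-maximal potency below 2 µM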;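 note: 0% = DMSO untreated growth and 100% = chloroquine plus artemisinin killed control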); settings: P. falciparum Dd2 in RBCs, LDH growth readout, 72 h; at 2 µM; active compounds read high
[2] = HepG2 cytotoxicity, primary screen, cytotoxicity control for P. falciparum antimalarial project, cell-based, ATP luminescence (AID 2303;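 active = inhibition above 50%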;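 note: 0% = DMSO wells and 100% = digitonin-killed cells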); settings: HepG2 viability, 24-48 h, at 10 µM, active compounds read high
[3] = target: L-lactate dehydrogenase (Plasmodium falciparum (isolate CDC / Honduras)) (UniProt Q27743); assay: PfLDH activity inhibition – cell lysate, 3D7 strain, counter-screen for P. falciparum growth inhibition project (AID 2304);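 note: 0% = vehicle and 100% = reference inhibitor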; settings: P. falciparum 3D7 crude extract, LDH APAD/NBT absorbance; at 2 µM; active compounds read high
L-lactate dehydrogenase (Plasmodium falciparum (isolate CDC / Honduras)), sequence (Q27743 whole entry, looked up): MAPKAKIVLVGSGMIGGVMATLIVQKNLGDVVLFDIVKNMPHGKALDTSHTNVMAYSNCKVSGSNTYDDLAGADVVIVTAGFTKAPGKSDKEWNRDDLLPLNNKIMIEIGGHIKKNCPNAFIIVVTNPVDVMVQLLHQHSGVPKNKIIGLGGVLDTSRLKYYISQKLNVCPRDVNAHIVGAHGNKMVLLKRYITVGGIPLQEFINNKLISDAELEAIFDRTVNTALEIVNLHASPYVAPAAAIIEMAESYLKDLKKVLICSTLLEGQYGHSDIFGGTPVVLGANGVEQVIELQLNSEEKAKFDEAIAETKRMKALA

[4] = inhibition of 3D7 malaria parasite growth – strain 3D7 (AID 2306);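 note: 0% = DMSO wells and 100% = chloroquine plus artemisinin control wells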; settings: P. falciparum 3D7 erythrocytic growth, LDH absorbance, 72 h; at 2 µM; active compounds read high
[5] = target: Calcium-dependent protein kinase 1 (Plasmodium falciparum (isolate 3D7)) (UniProt P62344); assay: PfCDPK1 kinase inhibitors, biochemical, TCAMS library (AID 1159585; cut-off not given, nearly all actives have IC50 up to about 0.98 µM;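 note: inhibitors leave more ATP so luminescence rises with inhibition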); settings: recombinant PfCDPK1, Kinase-Glo ATP depletion luminescence
Calcium-dependent protein kinase 1 (Plasmodium falciparum (isolate 3D7)), sequence (P62344 whole entry, looked up): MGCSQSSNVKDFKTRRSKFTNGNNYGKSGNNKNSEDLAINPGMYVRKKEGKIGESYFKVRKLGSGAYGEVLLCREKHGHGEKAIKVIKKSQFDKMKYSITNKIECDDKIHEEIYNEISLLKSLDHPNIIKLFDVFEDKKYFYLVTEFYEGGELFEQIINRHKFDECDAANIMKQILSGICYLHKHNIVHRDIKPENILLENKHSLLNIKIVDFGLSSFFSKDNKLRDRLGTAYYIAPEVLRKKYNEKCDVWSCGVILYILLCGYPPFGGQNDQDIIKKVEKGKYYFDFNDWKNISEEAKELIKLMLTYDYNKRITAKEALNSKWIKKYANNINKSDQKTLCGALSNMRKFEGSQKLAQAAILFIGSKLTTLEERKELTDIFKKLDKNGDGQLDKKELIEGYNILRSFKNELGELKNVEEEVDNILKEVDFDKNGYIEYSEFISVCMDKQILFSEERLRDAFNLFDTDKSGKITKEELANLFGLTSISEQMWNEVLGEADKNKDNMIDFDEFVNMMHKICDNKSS

[6] = target: Plasmodium falciparum protein kinase 6 (PK6, PF3D7_1337100) (UniProt Q8IDW1); assay: PfPK6 kinase inhibitors, biochemical, TCAMS library (AID 1159586); settings: recombinant PfPK6, Kinase-Glo ATP depletion luminescence
Plasmodium falciparum protein kinase 6 (PK6, PF3D7_1337100), sequence (Q8IDW1 1-305): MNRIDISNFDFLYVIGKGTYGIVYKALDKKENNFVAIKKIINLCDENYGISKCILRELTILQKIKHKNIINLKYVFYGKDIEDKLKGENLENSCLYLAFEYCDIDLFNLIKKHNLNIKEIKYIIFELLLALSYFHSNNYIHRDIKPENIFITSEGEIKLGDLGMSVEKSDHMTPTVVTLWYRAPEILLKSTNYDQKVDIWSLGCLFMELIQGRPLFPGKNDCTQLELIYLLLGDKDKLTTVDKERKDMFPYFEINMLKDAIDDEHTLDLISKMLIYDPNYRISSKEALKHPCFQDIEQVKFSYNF

[7] = target: Protein kinase 7 (PK7), Plasmodium falciparum 3D7 (PF3D7_0213400) (UniProt Q7YTF7); assay: inhibition of Plasmodium PK7 catalytic activity – biochemical, TCAMS antimalarial set, Kinase-Glo luminescence (AID 1159587); settings: recombinant PfPK7, Kinase-Glo ATP depletion luminescence
Protein kinase 7 (PK7), Plasmodium falciparum 3D7 (PF3D7_0213400), sequence (Q7YTF7 1-343): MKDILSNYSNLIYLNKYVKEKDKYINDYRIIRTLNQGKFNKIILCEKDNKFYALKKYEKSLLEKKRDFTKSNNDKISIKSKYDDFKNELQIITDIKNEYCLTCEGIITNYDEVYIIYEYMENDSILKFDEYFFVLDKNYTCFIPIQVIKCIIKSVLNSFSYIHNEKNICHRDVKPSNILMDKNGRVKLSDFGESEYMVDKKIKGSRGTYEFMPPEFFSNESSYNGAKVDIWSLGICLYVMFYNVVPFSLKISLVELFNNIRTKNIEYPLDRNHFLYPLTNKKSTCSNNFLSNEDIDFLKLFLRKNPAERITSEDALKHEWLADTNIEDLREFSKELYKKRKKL

[8] = target: Calcium-dependent protein kinase 4 (Plasmodium falciparum (isolate 3D7)) (UniProt Q8IBS5); assay: PfCDPK4 kinase inhibitors, biochemical, TCAMS library (AID 1159588; cut-off not given, nearly all actives have IC50 up to about 0.91 µM); settings: recombinant PfCDPK4, Kinase-Glo ATP depletion luminescence
Calcium-dependent protein kinase 4 (Plasmodium falciparum (isolate 3D7)), sequence (Q8IBS5 whole entry, looked up): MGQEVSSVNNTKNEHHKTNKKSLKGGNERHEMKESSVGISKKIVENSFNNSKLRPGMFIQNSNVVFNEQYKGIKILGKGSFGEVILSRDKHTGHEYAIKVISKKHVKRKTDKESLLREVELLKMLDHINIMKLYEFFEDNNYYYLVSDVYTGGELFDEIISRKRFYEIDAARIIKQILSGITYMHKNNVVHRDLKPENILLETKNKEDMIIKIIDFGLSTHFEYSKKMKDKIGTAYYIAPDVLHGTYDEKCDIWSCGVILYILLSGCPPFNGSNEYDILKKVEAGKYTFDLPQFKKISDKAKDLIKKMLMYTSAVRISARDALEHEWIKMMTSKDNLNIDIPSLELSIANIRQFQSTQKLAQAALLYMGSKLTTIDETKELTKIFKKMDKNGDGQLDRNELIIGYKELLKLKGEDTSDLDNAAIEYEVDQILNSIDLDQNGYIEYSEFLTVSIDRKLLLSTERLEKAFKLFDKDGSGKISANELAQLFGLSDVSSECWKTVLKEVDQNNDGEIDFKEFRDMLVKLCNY

Structure (SMILES)	growth inhibition [1]	inhibition [2]	inhibition [3] [%]	growth inhibition [4]	outcome [5]	outcome [6]	outcome [7]	outcome [8]
Nc1cccc(CNCc2cccc(-c3cccc(-c4nc5ccc(C(F)(F)F)cc5[nH]4)c3)c2)c1	96% (active)	8%	1	102% (active)	inactive	inactive	inactive	inactive
CC(C)C[C@@H](/C=N/N1CCOC1=O)NC(=O)[C@H](CC(C)C)NC(=O)c1ccc(F)cc1	72% (active)	1%	-4	85% (active)	inactive	inactive	inactive	inactive
C[C@H](Cc1ccc(CCc2ccc(C[C@@H](C)NC[C@H](O)c3cccc(Cl)c3)cc2)cc1)NC[C@H](O)c1cccc(Cl)c1	92% (active)	100% (active)	2	95% (active)	inactive	inactive	inactive	inactive
O=C(Nc1ccc(-n2ccc(C(F)(F)F)n2)cc1)c1cccs1	67% (active)	6%	-6	89% (active)	inactive	inactive	inactive	inactive
Cc1cc(NCCC(=O)NCCOc2ccccc2)nc(NCCOc2ccccc2)n1	20%	8%	0	92% (active)	inactive	inactive	inactive	inactive
Cc1cc(=O)[nH]c(-n2nc(C)cc2NC(=O)CC(c2ccccc2)c2ccccc2)n1	62% (active)	42%	2	90% (active)	inactive	inactive	inactive	inactive
CN1CCC(NCc2ccc(-c3cnc(NCc4ccccc4)nc3)cc2)CC1	64% (active)	23%	4	91% (active)	inactive	inactive	inactive	inactive
O=C(CCc1cnc[nH]1)Nc1cccc(-c2ccc(-c3nc4ccccc4[nH]3)s2)c1	37%	11%	0	92% (active)	inactive	inactive	inactive	inactive
Cc1[nH]c(C)c(-c2ccc(-c3ccc(F)cc3)cc2)c(=O)c1Br	52% (active)	12%	2	94% (active)	inactive	inactive	inactive	inactive
CCN1CCN(CC(O)CNC(=O)Nc2ccc(Cl)cc2)CC1 (stereo not given)	99% (active)	29%	3	100% (active)	inactive	inactive	inactive	inactive
CCC(CC)(Cc1ccccc1)NC(=O)[C@H](CC(C)C)Nc1ccc(C#N)c2ccccc12	73% (active)	57% (active)	-1	90% (active)	inactive	inactive	inactive	inactive
Cc1cc(CNCC(CCNc2cc(=O)c3ccccc3[nH]2)NCc2cc(Br)cc(Br)c2)oc1C (stereo not given)	85% (active)	4%	2	98% (active)	inactive	inactive	inactive	inactive
COc1cc2c(cc1N1CCN(C)CC1)N(C(=O)Nc1ccc(-c3ccncc3)c(Cl)c1Cl)CC2	4%	10%	-6	102% (active)	inactive	inactive	inactive	inactive
COc1ccc(C2CC(=O)C3=C(C2)NC(C)=C(C(=O)OC2CCCC2)C3c2ccc(O)cc2)cc1OC (stereo not given)	92% (active)	-9%	-7	97% (active)	inactive	inactive	inactive	inactive
Nc1ccc2[nH]cc(C3CCN(CC4CCC(NC(=O)/C=C/c5ccccc5Cl)CC4)CC3)c2n1 (stereo not given)	45%	7%	-3	100% (active)	inactive	inactive	inactive	inactive
CSc1ccc2ccccc2c1CNCCCCCCNCc1c(SC)ccc2ccccc12	74% (active)	83% (active)	3	99% (active)	inactive	inactive	inactive	inactive
COc1ccc(Nc2nc(NCc3cccnc3)cc(-c3ccc(OC)cc3)n2)cc1	16%	-2%	3	89% (active)	inactive	inactive	inactive	inactive
COc1c(C2CCN(CCCCNC(=O)c3ccc(-c4ccc(Cl)cc4)c(OCCN(C)C)c3)CC2)ccc2c1CCCC2	86% (active)	100% (active)	2	101% (active)	inactive	inactive	inactive	inactive
CCC(=O)N(c1ccccc1)C1CCN(CCCC(NC(=O)c2cc(C(F)(F)F)cc(C(F)(F)F)c2)c2ccc(Cl)c(Cl)c2)CC1 (stereo not given)	57% (active)	24%	0	96% (active)	inactive	inactive	inactive	inactive
O=S(=O)(c1cc(Cl)ccc1Cl)N1CCCCC(c2ccc(C(F)(F)F)cc2)=N1	68% (active)	15%	-1	87% (active)	inactive	inactive	inactive	inactive

Structure (SMILES)	growth inhibition [1]	inhibition [2]	inhibition [3] [%]	growth inhibition [4]	outcome [5]	outcome [6]	outcome [7]	outcome [8]
Cc1cccc2[nH]c(-c3ccc(-c4ccc(CN5CCN(c6ccncc6)CC5)cc4)cc3)nc12	100% (active)	98% (active)	3	102% (active)	inactive	inactive	inactive	inactive
COc1cc(F)c2nccc([C@@H](O)CN3CC[C@H](NCc4ccc5c(n4)NC(=O)CS5)[C@H](F)C3)c2c1	80% (active)	32%	5	87% (active)	inactive	inactive	inactive	inactive
O=C(/C=C/c1ccc(Cl)c(Cl)c1)NCCCCCN1CCCN(C(=S)Nc2cccc(Cl)c2)CC1	7%	19%	0	93% (active)	inactive	inactive	inactive	inactive
COc1c(C2=CCN(CCCCNC(=O)c3ccc(-c4ccc(C#N)cc4)cc3)CC2)c(C)cc2c1C(C)(C)CCC2(C)C	88% (active)	18%	-2	92% (active)	inactive	inactive	inactive	inactive
O=C(Nc1ccc(F)cc1)c1ccc(C(=O)NC2CCN(CC3CCCCC3)CC2)cc1	0%	34%	-7	99% (active)	inactive	inactive	inactive	inactive
CC(C)c1cccc(OCC2CCN(c3ncc(C(=O)Nc4ccccc4)cc3Cl)CC2)c1	88% (active)	9%	-2	89% (active)	inactive	inactive	inactive	inactive
N#Cc1ccc(C=Cc2nccc3c2[nH]c2ccccc23)cc1	28%	33%	0	97% (active)	inactive	inactive	inactive	inactive
O=C(NCc1cccc2ccccc12)C1CCCN(C(=O)c2ccc(O)c(-c3ccc(Cl)c(Cl)c3)c2)C1 (stereo not given)	23%	1%	-5	92% (active)	inactive	inactive	inactive	inactive
O=C(Nc1ccccc1C(F)(F)F)Nc1nn(Cc2c(F)cccc2Cl)cc1Br	86% (active)	-15%	-8	100% (active)	inactive	inactive	inactive	inactive
CC(C)C[C@@H](/C=N/N1CCOC1=O)NC(=O)[C@H](CC(C)C)NC(=O)c1ccc(OCCN2CCOCC2)cc1	87% (active)	5%	6	92% (active)	inactive	inactive	inactive	inactive
O=C(NC1CCN(Cc2ccc3c(c2)OCCO3)CC1)c1ccc(-c2cccc(C(F)(F)F)c2)s1	35%	99% (active)	5	100% (active)	inactive	inactive	inactive	inactive
N=c1n(Cc2ccccc2)c2ccccc2n1CC(O)c1ccc(Cl)cc1 (stereo not given)	75% (active)	26%	-1	96% (active)	inactive	inactive	inactive	inactive
CN(C)CC(O)C(c1ccccc1)c1cccc(Br)c1 (stereo not given)	9%	22%	-8	98% (active)	inactive	inactive	inactive	inactive
CC=CC1CCNC(C(O)c2ccnc3ccc(OC)cc23)C1 (stereo not given)	1%	-2%	3	91% (active)	inactive	inactive	inactive	inactive
COc1cc(CCN(C)Cc2ccc(OC)c(OC)c2)ccc1NC(=O)c1cccc2c(=O)c3cccc(F)c3[nH]c12	26%	14%	0	102% (active)	inactive	inactive	inactive	inactive
CC(C)C[C@H](NC(=O)c1ccc(OCCN2CCOCC2)cc1)C(=O)N[C@H](/C=N/N(C)C(=O)c1ccccc1)CCc1ccccc1	72% (active)	8%	1	91% (active)	inactive	inactive	inactive	inactive
O=C(Nc1ccc(-c2cccc(-c3nc4ccccc4[nH]3)c2)cc1)Nc1ccsc1	90% (active)	56% (active)	-7	101% (active)	inactive	inactive	inactive	inactive
FC(F)(F)c1ccc2nccc(NCc3ccccc3)c2c1	56% (active)	18%	-9	93% (active)	inactive	inactive	inactive	inactive
CCn1c(Sc2ccc(C#N)c([N+](=O)[O-])c2)nnc1-c1ccc(Cl)cc1	93% (active)	0%	6	97% (active)	inactive	inactive	inactive	inactive
CCOc1ccc2c(c1)C(C)(c1ccc3c(c1)C(C)CC(C)(C)N3)CC(C)(C)N2 (stereo not given)	3%	5%	-5	94% (active)	inactive	inactive	inactive	inactive
